From PubChem BioAssay
Marburg entry inh: blocks Marburg virus binding to or entry into cells | Potency, µM (series often up to 37.8 µM), without a hit: at the top dose activity change, negative = inhibition, usual class: inhibitors | actives 1.8% (n = 300,000) | Marburg virus pseudotyped entry inhibition, cell reporter; calls by dose curve; tested in HEK293 cells; further: potency means the concentration at half of the fitted maximal effect
HCMV inh: human cytomegalovirus inhibition | HFF cells, HCMV-luciferase reporter, 72 h; active compounds read low | actives 4.5% (n = 410,000) | AID 1259415 | activity change, negative = inhibition, % at 57.5 µM; in the data active means activity change below about -60%; inconclusive means no clear call, values can overlap the other calls; inactive means above about -39%
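Cell-based, HFFs, 1000 cells/well, 16 h 37C; cpds in DMSO + HCMV-luc, MOI 1 PFU/cell; 72 h 37C; OneGlo luminescence after 5 min RT; norm. to buffer vs Salinomycin 10uM.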
FMDV antiviral: foot and mouth disease virus antiviral activity | FMDV antiviral cell-based qHTS | Potency, µM (top dose mostly 57.9 µM), without a hit: at the highest dose activity change, negative = inhibition, most hits filed as inhibitors | actives 1.2% (n = 410,000); calls by dose curve; tested in HEK293T cells; further: read-out not given here; potency means the concentration at half of the fitted maximal effect; nearly all actives have a fitted effect of over 45% in size
Lassa entry inh: blocks Lassa virus binding to or entry into cells; AID 540256; Potency, µM (series often up to 37.9 µM), without a hit: at the top dose activity change, negative = inhibition, actives largely listed as inhibitors; Lassa virus pseudotype entry inhibition, cell reporter; actives 1.2% (n = 300,000); calls by dose curve; tested in HEK293 cells; further: potency means the concentration at half of the fitted maximal effect; nearly all actives have a fitted effect of over 50% in size
Active calls of the source: *; ? = inconclusive; · = no result given; [ ] = dose if it differs, or a comment. This is a sample that favours compounds with a hit; in the whole collection about 6.2% have one here. On the % scale 0 is the no-effect control and ±100 the full control effect.

SMILES | Marburg entry inh | HCMV inh | FMDV antiviral | Lassa entry inh
CC1(C(=O)NCCc2c[nH]c3ccccc23)CCN1Cc1ccccc1OC(F)F (stereo not given) | · | -96.3* | -25.5% | ·
Cc1ccc(-c2nn3c(C)nnc3s2)cc1NC(=O)c1ccc(-c2ccc(Cl)cc2Cl)o1 | 14.6µM* | -73.6* | -4.7% | ?
COc1ccc(/C=C2\C(=O)c3ccccc3OC2c2ccccc2)cc1 (stereo not given) | · | 1.0 | -17.2% | ·
O=C1N(Cc2ccccc2C(F)(F)F)c2ccccc2[C@@]12O[C@H](COc1ccccc1)CC1=C2CCC1 | -23.5%[14.2 µM] | · | · | ·
OC1(c2ccc(Cl)c(C(F)(F)F)c2)CCN(CCCC(c2ccc(F)cc2)c2ccc(F)cc2)CC1 | · | -99.2* | · | ·
Cc1ccc2cc(C3C(C#N)=C(N)Oc4c3ccc3cccnc43)c(=O)[nH]c2c1 (stereo not given) | ? | -103.5* | -16.7% | ?
CCOc1ccc(CN(CCO)CCO)cc1[N+](=O)[O-] | 9.3% | -67.8* | -12.4% | 5.2%
O=C(COc1cccc2cccnc12)Nc1nccs1 | 8.4% | 39.8 | 23.0% | ?
CCOC(=O)C1(Cc2ccc(Cl)cc2)CCN(C(C)Cc2ccc(O)c(OC)c2)CC1 (stereo not given) | · | -63.5* | ? | ·
COc1ccc(OCc2nnnn2-c2ccccc2)cc1 | -0.3% | -37.5 | 1.0% | 3.2%
O=C(Nc1cccc(Oc2ccccc2)c1)c1ccc(-n2cncn2)c2ccoc12 | · | 9.6 | -1.7% | ·
Cc1cc(C([O-])=C(C(=S)Nc2ccc(F)cc2)[n+]2ccccc2)c(C)n1-c1ccc(F)cc1 | -20.2% | -37.7 | -8.2% | -13.9%
Cc1sc(N/N=C/c2cccs2)nc1-c1ccccc1 | 7.94µM* | ? | -14.3% | ?
O=C(Nc1ccc2nc3ccccc3nc2c1)c1ccccc1 | ? | 91.4 | -24.0% | 11.2µM*
CC1=Nc2cc(C(=O)NCc3ccccc3Cl)ccc2Sc2c(C)ccc(C)c21 | ? | -90.4* | -19.1% | ?
Cc1cc(C)cc(-n2ncc3c2CCCC3NC(=O)c2cc(C)[nH]n2)c1 (stereo not given) | 3.55µM* | -34.5 | ? | ?
C=Cc1ccc(CSc2nnc(C)n3c2cc2occc23)cc1 | · | -0.4 | 39.6% | -18.6%[46.1 µM]
N#Cc1cc(S(=O)(=O)c2ccc(F)cc2)c(N)[nH]c1=O | · | -69.9* | -19.8% | ·
CC(C)c1nn2c(=O)cc(COC(=O)c3ccccc3NC(=O)c3cccc(Cl)c3)nc2s1 | · | -29.9 | 8.91µM* | 16.9%[46.1 µM]
COC(=O)N/N=C(C)\C=C\c1ccco1 | 8.6% | -0.3 | 42.6% | 16.3%
COc1ccc(-c2cc(=O)oc3cc4occ(C)c4cc23)cc1 | -0.8% | -39.3 | -16.7% | 0.3%
CCOC(=O)c1c(C)n(C)c2ccc(O)c(CN3CCC(C)CC3)c12 | 11.2µM* | · | -23.0% | ?
Cc1cc(C)cc(CN2CCOc3ccc(CN4CCC(O)(c5cccnc5)CC4)cc3C2)c1 | · | · | -19.4% | ·
CN(C)c1cccc(Nc2nccc3[nH]c(-c4ccsc4)cc23)c1 | · | -8.2 | · | ·
CCOC(=O)Cc1nnc2c(Nc3ccc(Cl)cc3)nc3nonc3n12 | ? | -73.5* | ? | ?
SMILES | Marburg entry inh | HCMV inh | FMDV antiviral | Lassa entry inh
COc1ccc(N2CC(C(=O)Nc3ccccc3-c3nc(-c4ccc(C)cc4)no3)CC2=O)cc1 (stereo not given) | -2.4%[46.1 µM] | 34.1 | 52.9% | 4.2%[46.1 µM]
COc1ccc(CN2CCc3c(c(=O)n4ncc(C(=O)N5CCN(c6ccccc6OC)CC5)c4n3C)C2)cc1 | · | -84.3* | ? | ?
O=C1[C@@H]2[C@H]3[C@H](O)[C@H](O)CC(=NOC[C@@H](O)COCc4ccco4)[C@H]3CC[C@H]2C(=O)N1c1ccc(F)cc1F | 14.1%[14.2 µM] | · | · | ·
CCOc1ccccc1NC(=O)c1nc(S(=O)(=O)Cc2cccc(C)c2)ncc1Cl | -5.6%[46.1 µM] | -112.7* | 14.1µM* | 2.4%[46.1 µM]
Cc1cc(NC(=O)CCC(=O)N(c2ccc(F)cc2)C2(C(=O)NC3CCCCC3)CCCC2)no1 | 11.2µM* | -21.5 | -29.3% | -22.8%
Cc1ccc(/C=N/NC(=O)Cc2cccs2)o1 | 11.9% | -74.3* | 5.0% | 8.5%
COc1ccc(C2=C(N3CCN(c4cccc(C)c4C)CC3)c3ccccc3C2=O)cc1 | -21.1%[46.1 µM] | 37.1 | -21.5% | -9.0%[46.1 µM]
C=CCNC(=O)c1c[nH]c2ccc(S(=O)(=O)N(C)c3ccc(OCC)cc3)cc2c1=O | · | -66.5* | 0.1% | ·
COc1cccc(O)c1CN1CCC(C(=O)Nc2ccc(Oc3cccnc3)cc2)CC1 | 11.2µM* | ? | -10.4% | -26.3%
CCN1/C(=C\C=C2\C(=O)N(c3ccccc3)C(=S)N2C)Sc2ccccc21 | 15.0%[46.1 µM] | -63.6* | ? | ?
COc1ccc(OC)c(NS(=O)(=O)c2ccc(N3CCCC3=O)cc2)c1 | ? | -72.7* | -15.7% | ?
Cc1ccc(OCCCNC2CCCC2)cc1 | 16.4% | -6.4 | 3.2% | -1.1%
